The values below come from PubChem BioAssay (NCATS).

Each structure is given as a SMILES string. Inconclusive results are not listed. Activity calls are given as the source filed them. Calls come from the whole dose curve; as a rule, active = well fitted inhibition curve with a large enough effect; inconclusive = small, poorly fitted or top-dose-only effect; inactive = flat fitted curve, though single readings scatter.

Common to all, as to experiment: qHTS profiling for inhibitors of Plasmodium falciparum proliferation (AID 504749); note: nearly all actives have a fitted effect of over 60% in size
Common to all, as to details: P. falciparum in erythrocytes, SYBR Green DNA, 72 h; series mostly up to 28.7 µM
Background: In qHTS, concentration-response curves come from the screen itself.

In one experiment the test system is JCK. In a few lines:
(§1)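 Each compound contacts P. falciparum-infected red blood cells for 72 h at 37 C; lysis buffer (Tris, EDTA, saponin, Triton X, SYBR Green I) is added and fluorescence measured next morning; values normalized to controls.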

In a further experiment the test system is N140. In a few lines:
as §1

The next experiment concerns P93_24. Put shortly: as §1
A further experiment relates to P94_40. Put shortly: as §1
Another experiment has as its system PAD. Put shortly:
as §1

The next experiment relates to PC15. Put shortly:
as §1

A further experiment deals with PC26. Put shortly: as §1
Another experiment relates to PC49. In a few lines:
as §1

For the next experiment, the system named is SC27B. In a few lines: as §1
For the next experiment, the system named is TAB109. Put shortly: as §1
Potency is the fitted concentration of half-maximal effect.

As to `O=S(=O)(O)c1cc(I)c(O)c2ncccc12`, the Potency entry in the experiment with JCK, in the experiment with N140, in the experiment with P93_24, in the experiment on P94_40, in the experiment on PAD and in the experiment with PC15 was “inactive” throughout. The Potency entry with PC26, in the experiment with PC49, in the experiment on SC27B and with TAB109 was “inactive” each time.

As for `CCN(CC)CCNC(=O)c1cc(Cl)c(N)cc1OC`, the Potency entry in the experiment with JCK, with N140, with P93_24, in the experiment on P94_40, in the experiment with PAD and in the experiment with PC15 was “inactive” in each case. The Potency entry in the experiment with PC26, in the experiment with PC49, with SC27B and in the experiment on TAB109 was “inactive” in each case.

For the compound `CNC(=O)Oc1ccc2c(c1)[C@]1(C)CCN(C)[C@@H]1N2C`, the Potency with JCK was 2.82 µM (active); in the experiment with N140, 1.78 µM (active); with P93_24, 1.58 µM (active); with P94_40 it was 1.58 µM (active); in the experiment with PAD, 1.41 µM (active); with PC15, 1.78 µM (active). Moreover, the figures for the Potency in the experiment on PC49 and in the experiment with TAB109 were 2 µM (active) and 2.24 µM (active), respectively.

With `O=C(O)COc1nn(Cc2ccccc2)c2ccccc12`, the Potency entry in the experiment on JCK, with N140, with P93_24, in the experiment with P94_40, in the experiment on PAD and with PC15 was “inactive” throughout. The Potency result in the experiment on PC26, with PC49, in the experiment with SC27B and in the experiment on TAB109 was “inactive” each time.

For `CC(C)(C)C(=O)NCCCC(=O)O`, the Potency entry in the experiment on JCK, in the experiment on N140, in the experiment with P93_24, with P94_40, in the experiment with PAD and with PC15 was “inactive” each time. Further, the Potency result with PC26, with PC49, with SC27B and in the experiment with TAB109 was “inactive” in each case.

In the case of `CC1=C(/C=C/C(C)=C/C=C/C(C)=C/C(=O)O)C(C)(C)CCC1`, the Potency result in the experiment with JCK, in the experiment on N140, in the experiment on P93_24, in the experiment with P94_40, in the experiment on PAD and in the experiment on PC15 was “inactive” in each case. Besides, the Potency entry in the experiment on PC26, in the experiment with PC49, in the experiment on SC27B and in the experiment with TAB109 was “inactive” each time.

Regarding `Nc1nc2c(ncn2CCC(CO)CO)c(=O)[nH]1`, the Potency result in the experiment on JCK, in the experiment on N140, in the experiment on P93_24, with P94_40, with PAD and in the experiment on PC15 was “inactive” in each case. In addition, the Potency entry in the experiment with PC26, in the experiment with PC49, in the experiment on SC27B and in the experiment on TAB109 was “inactive” in each case.

As to `Oc1cccc(O)c1`, the Potency result with JCK, in the experiment on N140, with P93_24, with P94_40, in the experiment with PAD and in the experiment on PC15 was “inactive” throughout. In addition, the Potency entry in the experiment on PC26, with PC49, in the experiment with SC27B and with TAB109 was “inactive” each time.

Regarding `C[C@](N)(Cc1ccc(O)cc1)C(=O)O`, the Potency result in the experiment with JCK, with N140, in the experiment with P93_24, in the experiment with P94_40, with PAD and in the experiment with PC15 was “inactive” in each case. Also, the Potency entry with PC26, in the experiment on PC49, in the experiment on SC27B and in the experiment with TAB109 was “inactive” in each case.

As for `O=C1NS(=O)(=O)c2ccccc21`, the Potency result in the experiment with JCK, in the experiment with N140, in the experiment on P93_24, in the experiment with P94_40, in the experiment on PAD and with PC15 was “inactive” each time. Moreover, the Potency result with PC26, with PC49, in the experiment on SC27B and in the experiment on TAB109 was “inactive” throughout.

On to `O=c1[nH]c(=O)c2[nH]c(=O)[nH]c2[nH]1`, for which the Potency result with JCK, with N140, in the experiment with P93_24, with P94_40, in the experiment on PAD and in the experiment with PC15 was “inactive” each time. For the same compound, the Potency entry in the experiment on PC26, with PC49, in the experiment with SC27B and in the experiment on TAB109 was “inactive” in each case.

Regarding `CC1(C)CO[C@@H](CC(=O)O)CN1`, the Potency entry in the experiment with JCK, in the experiment with N140, with P93_24, in the experiment on P94_40, with PAD and in the experiment with PC15 was “inactive” throughout. The Potency result in the experiment with PC26, in the experiment with PC49, with SC27B and with TAB109 was “inactive” in each case.

`Nc1ccc(S(=O)(=O)Nc2ccccc2)cc1`: the Potency entry in the experiment with JCK, with N140, in the experiment with P93_24, with P94_40, in the experiment on PAD and in the experiment with PC15 was “inactive” each time. In addition, the Potency result in the experiment on PC26, in the experiment on PC49, with SC27B and with TAB109 was “inactive” throughout.

As for `CC(O)COc1ccccc1` (stereo not drawn), the Potency entry in the experiment with JCK, with N140, in the experiment on P93_24, in the experiment on P94_40, in the experiment with PAD and in the experiment with PC15 was “inactive” each time. In addition, the Potency result in the experiment on PC26, in the experiment on PC49, with SC27B and in the experiment on TAB109 was “inactive” in each case.

On to `O=C(O)c1ccccc1O`, for which the Potency entry in the experiment with JCK, in the experiment with N140, in the experiment on P93_24, with P94_40, with PAD and in the experiment on PC15 was “inactive” in each case. In addition, the Potency result in the experiment with PC26, in the experiment with PC49, with SC27B and with TAB109 was “inactive” throughout.

As for `CC(C)(C)C(=O)C(Oc1ccc(Cl)cc1)n1ccnc1` (stereo not drawn), the Potency result with JCK was “inactive”. Further, the Potency was 8.91 µM (active) with N140; 5.01 µM (active) in the experiment on P93_24; 7.94 µM (active) in the experiment on P94_40; 8.91 µM (active) in the experiment with PAD; 16.9 µM (active) with PC26; 10 µM (active) in the experiment on TAB109.

Take `CC(=O)NC(Cc1ccccc1)C(=O)O` (stereo not drawn): the Potency entry in the experiment on JCK, in the experiment on N140, in the experiment on P93_24, in the experiment with P94_40, in the experiment on PAD and with PC15 was “inactive” in each case. Moreover, the Potency entry with PC26, with PC49, in the experiment with SC27B and in the experiment with TAB109 was “inactive” in each case.

Consider `CC1=C(CC(=O)O)c2cc(F)ccc2/C1=C\c1ccc(S(C)=O)cc1` (stereo not drawn), for which the Potency entry in the experiment on JCK, with N140, with P93_24, in the experiment with P94_40, in the experiment on PAD and in the experiment on PC15 was “inactive” throughout. Further, the Potency entry in the experiment with PC26, with PC49, in the experiment with SC27B and in the experiment on TAB109 was “inactive” in each case.

With `C[C@H]1O[C@@H](n2cc(F)c(=O)[nH]c2=O)[C@H](O)[C@@H]1O`, the Potency entry with JCK, in the experiment on N140, in the experiment on P93_24, in the experiment on P94_40, in the experiment on PAD and in the experiment with PC15 was “inactive” each time. Further, the Potency entry in the experiment with PC26, in the experiment on PC49, in the experiment with SC27B and with TAB109 was “inactive” in each case.

For `CCC(=O)c1ccc(O)cc1`, the Potency result in the experiment with JCK, in the experiment on N140, in the experiment on P93_24, in the experiment with P94_40, with PAD and with PC15 was “inactive” in each case. Also, the Potency result in the experiment on PC26, in the experiment on PC49, in the experiment on SC27B and in the experiment on TAB109 was “inactive” throughout.

As for `O=Cc1ccccc1C=O`, the Potency entry in the experiment with JCK, in the experiment with N140, in the experiment with P93_24, in the experiment with P94_40, with PAD and with PC15 was “inactive” in each case. Also, the Potency entry with PC26, in the experiment on PC49, with SC27B and in the experiment on TAB109 was “inactive” in each case.

Regarding `COc1ccc(Cl)cc1C(=O)NCCc1ccc(S(=O)(=O)NC(=O)NC2CCCCC2)cc1`, the Potency entry in the experiment with JCK, in the experiment on N140, in the experiment on P93_24, in the experiment on P94_40, with PAD and in the experiment with PC15 was “inactive” throughout. Also, the Potency entry in the experiment with PC26, in the experiment with PC49, with SC27B and with TAB109 was “inactive” each time.

Regarding `CCC(=O)Nc1ccc(O)cc1`, the Potency result with JCK, with N140, in the experiment with P93_24, in the experiment with P94_40, in the experiment with PAD and with PC15 was “inactive” in each case. Besides, the Potency result in the experiment with PC26, in the experiment with PC49, in the experiment with SC27B and in the experiment with TAB109 was “inactive” in each case.

For the compound `Oc1cn2c(n1)Nc1ccc(Cl)c(Cl)c1C2`, the Potency result in the experiment on JCK, in the experiment with N140, in the experiment with P93_24, in the experiment with P94_40, in the experiment on PAD and in the experiment on PC15 was “inactive” in each case. Also, the Potency result in the experiment on PC26, in the experiment on PC49, with SC27B and in the experiment on TAB109 was “inactive” in each case.

For `COCCOC(=O)C1=C(C)NC(C)=C(C(=O)OC/C=C/c2ccccc2)C1c1cccc([N+](=O)[O-])c1` (stereo not drawn), the Potency result with JCK and in the experiment on PC49 was “inactive” throughout. Moreover, the Potency with N140 was 8.91 µM (active); in the experiment on P93_24 it was 11.2 µM (active); in the experiment with PAD, 8.91 µM (active); in the experiment on SC27B, 10 µM (active).

On to `Oc1ccc(C(O)CNCCCCCCNCC(O)c2ccc(O)c(O)c2)cc1O` (stereo not drawn), for which, in the experiment on P93_24, the Potency was 10 µM (active). Also, the Potency entry in the experiment on PC49 was “inactive”.
